In the supplement of paper PMC8371130 one finds relative cell viability data, which are given here for 34 compounds.

Where a name gives a salt, the structure may show the parent alone.

The test system of this assay is HL-1. Description: relative cell viability (CellTiter-Glo) vs DMSO control (% of DMSO control); higher = more viable cells. To be noted: oxygen condition: normoxia 72 h; 5000 nM. The gist of the method: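 HL-1 mouse atrial cardiomyocytes were seeded into 384-well plates at 1000 cells per well along with compounds at 40, 200, 1000 or 5000 nM in 0.01% DMSO. After one day, the cells were moved to a hypoxic workstation (1% O2) for 48 h and then reoxygenated for 24 h in a normal incubator, while others remained in normoxia for the same period. Cell viability was measured by CellTiter-Glo luminescence and normalised to vehicle-treated control cells.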
On to `CN(C)CCOC(C)(c1ccccc1)c1ccccn1` (centres undefined) [Doxylamine Succinate], for which the relative cell viability is 123.

`CC(C[N+](C)(C)C)OC(N)=O` (centres undefined) [Bethanechol chloride] returned a relative cell viability of 111. With `CC(C)NC[C@H](O)COc1ccc(CCOCC2CC2)cc1` [Levobetaxolol HCl], the relative cell viability is 115. Then `CNC[C@H](O)c1cccc(O)c1` [Phenylephrine HCl], with 118; and `CC1(C)O[C@@H]2[C@@H](CO[C@@]3(COS(N)(=O)=O)OC(C)(C)O[C@@H]23)O1` [Topiramate], with 98.8. Then `O=C1c2cccc3c2[C@H](CCC3)CN1[C@@H]1CN2CCC1CC2` [Palonosetron HCl], with 104; and `NS(=O)(=O)c1cc2c(cc1Cl)N=CNS2(=O)=O` [Chlorothiazide], with 110; and `Nc1ncn([C@@H]2O[C@H](CO)[C@@H](O)[C@H]2O)c(=O)n1` [Azacitidine], with 84.5.

Take `O=C(O)Cc1cc(I)c(Oc2ccc(O)c(I)c2)c(I)c1` [Tiratricol]: the relative cell viability was 126.

Compound `Cc1onc(-c2ccccc2)c1C(=O)N[C@@H]1C(=O)N2[C@@H]1SC(C)(C)[C@@H]2C(=O)O` [Oxacillin sodium monohydrate] yielded a relative cell viability of 109.

As for `N[C@@H](Cc1cc(I)c(Oc2cc(I)c(O)c(I)c2)c(I)c1)C(=O)O` [L-Thyroxine], the relative cell viability was 109. `COc1ccc(Cl)cc1C(=O)NCCc1ccc(S(=O)(=O)NC(=O)NC2CCCCC2)cc1` [Glyburide] yielded a relative cell viability of 109.

On to `COC(=O)C1=C(C)NC(C)=C(C(=O)OC(C)C)C1c1cccc2nonc12` (centres undefined) [Isradipine], for which the relative cell viability is 110.

In turn, `CN(C)CCN(Cc1ccccc1)c1ccccn1` [Tripelennamine HCl] came in with a relative cell viability of 105. Consider `CN1CCCCC1CCN1c2ccccc2Sc2ccc([S+](C)[O-])cc21` (centres undefined) [Mesoridazine Besylate], for which the relative cell viability turned out to be 115. For `N[C@@H](Cc1ccc(O)c(O)c1)C(=O)O` [Levodopa], the relative cell viability turned out to be 104.

Take `CNCC[C@H](Oc1cccc2ccccc12)c1cccs1` [Duloxetine HCl]: the relative cell viability amounted to 104. In turn, `CCCNC(C)C(=O)Nc1c(C)csc1C(=O)OC` (centres undefined) [Articaine HCl] returned a relative cell viability of 107. Consider `CCOc1nc2cccc(C(=O)O)c2n1Cc1ccc(-c2ccccc2-c2nnn[nH]2)cc1` [Candesartan], for which the relative cell viability worked out at 110. Then `COc1ccc(-c2nc3cc(C4=NNC(=O)CC4C)ccc3[nH]2)cc1` (centres undefined) [Pimobendan], with 111; and `CCCN[C@H]1CCc2nc(N)sc2C1` [Pramipexole dihydrochloride monohydrate], with 110. `CCN(CC)C(=S)SSC(=S)N(CC)CC` [Disulfiram] yielded a relative cell viability of 3.79.

The compound `CN[C@H](CC(C)C)C(=O)N[C@H]1C(=O)N[C@@H](CC(N)=O)C(=O)N[C@H]2C(=O)N[C@H]3C(=O)N[C@H](C(=O)N[C@H](C(=O)O)c4cc(O)cc(O)c4-c4cc3ccc4O)[C@H](O)c3ccc(c(Cl)c3)Oc3cc2cc(c3O[C@@H]2O[C@H](CO)[C@@H](O)[C@H](O)[C@H]2O[C@H]2C[C@](C)(N)[C@H](O)[C@H](C)O2)Oc2ccc(cc2Cl)[C@H]1O` [Vancomycin HCl] gave a relative cell viability of 113. In turn, `COC(=O)[C@H](c1ccccc1Cl)N1CCc2sccc2C1` [Clopidogrel] came in with a relative cell viability of 119.

On to `CN(CCOc1ccc(NS(C)(=O)=O)cc1)CCc1ccc(NS(C)(=O)=O)cc1` [Dofetilide], for which the relative cell viability turned out to be 107. `COC(=O)N[C@H](C(=O)N[C@@H](Cc1ccccc1)[C@@H](O)CN(Cc1ccc(-c2ccccn2)cc1)NC(=O)[C@@H](NC(=O)OC)C(C)(C)C)C(C)(C)C` [Atazanavir sulfate] showed a relative cell viability of 116. The same measure for `CN(C)CCc1c[nH]c2ccc(Cn3cncn3)cc12` [Rizatriptan Benzoate]: 113; for `CC=CC1=C(C(=O)O)N2C(=O)[C@@H](NC(=O)[C@H](N)c3ccc(O)cc3)[C@H]2SC1` [Cefprozil hydrate]: 107; for `NC(=O)CC[C@H](N)C(=O)O` [L-Glutamine]: 113. Then `CCOC(=O)[C@H](CCc1ccccc1)N[C@@H](C)C(=O)N1[C@H](C(=O)O)C[C@@H]2CCC[C@@H]21` [Ramipril], with 116. The same measure for `CN(C)CCCN1c2ccccc2Sc2ccc(C(F)(F)F)cc21` [Triflupromazine HCl]: 106; for `OC(CCN1CCCCC1)(c1ccccc1)C1CC2C=CC1C2` (centres undefined) [Biperiden HCl]: 100; for `CC(=O)Oc1ccccc1C(=O)O` [Aspirin]: 122.

`COc1ccccc1OCC(O)COC(N)=O` (centres undefined) [Methocarbamol]: the relative cell viability was found to be 114.
